An excerpt weighted towards active compounds, which were near 2.7% of everything screened.
IP6K1 inhibitor: Primary qHTS assay for small molecule inhibitors of Inositol hexaphosphate kinase 1 (IP6K1) | Inositol hexakisphosphate kinase 1 (Homo sapiens), Q92551 | IP6K1 kinase, ADP-Glo luminescence, 2 h; hits give low values | activity change, % (series mostly up to about 58 µM) | actives 0.81% (n = 140,000) | AID 1645851, 2021; in the data active = activity change below about -25%; also: % is scaled to controls: 0 for no effect and ±100 for the full control effect
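ADP-Glo luminescence measures ADP made by human IP6K1 during a 2 h RT reaction with ATP/IP6 (mix at 1.3 mM/130 uM); top library doses 57.5 and 19.1 uM final.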
KDM5B inhibitor: Primary screen for KDM5B Histone Demethylases FDH-coupled qHTS; Lysine-specific demethylase 5B (Homo sapiens), Q9UGL1; KDM5B demethylase, FDH-coupled NADH fluorescence (FDH is formaldehyde dehydrogenase); Potency, µM (highest dose often 57.7 µM), usual class: inhibitors; actives 2.6% (n = 220,000); active = well fitted inhibition curve with a large enough effect; inconclusive = small, poorly fitted or top-dose-only effect; inactive = no such curve, though single readings can be large or run the other way; also: potency is read from the fitted curve at half-maximal effect; 0% is about no effect; nearly all actives have a fitted effect of over 70% in size
Target sequence (Q9UGL1 whole entry, looked up): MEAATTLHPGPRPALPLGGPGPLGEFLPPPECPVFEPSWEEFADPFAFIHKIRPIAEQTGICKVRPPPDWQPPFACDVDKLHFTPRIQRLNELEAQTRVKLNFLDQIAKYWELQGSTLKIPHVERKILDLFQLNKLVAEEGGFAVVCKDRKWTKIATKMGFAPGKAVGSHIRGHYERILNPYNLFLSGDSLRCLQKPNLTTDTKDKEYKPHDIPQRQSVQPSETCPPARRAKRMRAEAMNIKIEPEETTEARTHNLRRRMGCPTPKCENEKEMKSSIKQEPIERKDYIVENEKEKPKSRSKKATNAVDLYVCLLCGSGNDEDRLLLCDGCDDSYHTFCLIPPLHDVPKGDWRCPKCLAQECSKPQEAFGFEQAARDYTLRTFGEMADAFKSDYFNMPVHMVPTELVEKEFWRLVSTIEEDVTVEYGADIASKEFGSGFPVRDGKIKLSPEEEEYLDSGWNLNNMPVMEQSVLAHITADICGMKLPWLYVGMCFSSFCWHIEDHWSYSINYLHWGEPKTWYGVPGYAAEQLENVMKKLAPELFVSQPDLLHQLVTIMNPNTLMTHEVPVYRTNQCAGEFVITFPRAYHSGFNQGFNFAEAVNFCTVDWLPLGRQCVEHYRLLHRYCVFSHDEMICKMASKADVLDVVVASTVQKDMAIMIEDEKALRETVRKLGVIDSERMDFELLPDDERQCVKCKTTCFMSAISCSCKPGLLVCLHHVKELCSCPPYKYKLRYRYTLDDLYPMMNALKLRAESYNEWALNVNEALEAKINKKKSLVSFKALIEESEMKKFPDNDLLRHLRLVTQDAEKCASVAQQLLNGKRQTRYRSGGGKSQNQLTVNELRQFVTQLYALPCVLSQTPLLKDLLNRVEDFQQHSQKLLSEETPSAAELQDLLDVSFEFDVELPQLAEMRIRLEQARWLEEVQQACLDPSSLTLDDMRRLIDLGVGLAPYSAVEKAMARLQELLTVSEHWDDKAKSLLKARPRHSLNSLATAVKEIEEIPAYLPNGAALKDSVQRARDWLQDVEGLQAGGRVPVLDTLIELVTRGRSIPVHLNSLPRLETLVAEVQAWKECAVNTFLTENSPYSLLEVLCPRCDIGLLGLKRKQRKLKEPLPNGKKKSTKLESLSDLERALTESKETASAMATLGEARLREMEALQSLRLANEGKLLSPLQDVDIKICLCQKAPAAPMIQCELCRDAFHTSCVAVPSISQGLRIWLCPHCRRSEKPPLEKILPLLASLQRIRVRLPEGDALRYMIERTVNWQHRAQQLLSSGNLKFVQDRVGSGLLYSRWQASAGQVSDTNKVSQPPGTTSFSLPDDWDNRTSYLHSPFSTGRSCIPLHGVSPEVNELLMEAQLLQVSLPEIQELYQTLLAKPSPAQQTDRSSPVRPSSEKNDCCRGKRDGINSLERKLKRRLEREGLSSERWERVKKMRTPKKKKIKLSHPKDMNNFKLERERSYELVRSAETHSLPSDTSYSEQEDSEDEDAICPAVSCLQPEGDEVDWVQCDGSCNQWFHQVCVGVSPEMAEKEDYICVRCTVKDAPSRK
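Compound dilutions met 200 nM (final) KDM5BΔAP for 10 min at room temperature before substrate addition. The substrate mix held 12.5 µM H3K4me3 with cofactors 25 µM α-ketoglutarate and 50 µM Fe²⁺. NADH signal gain over 30 min defined activity.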
An asterisk follows results filed as active; i = inactive; u = inconclusive; x = no result given; ! = not active in a repeat.

SMILES	IP6K1 inhibitor	KDM5B inhibitor
CSc1nnnn1-c1cccc(NC(=O)c2ccccc2Br)c1	x	i
COc1cccc(-c2cccc(C(=O)N3CCCC3C(=O)NCCc3ccccc3)c2)c1 (stereo unspecified)	-1.2	x
Cc1c(C)n2c3c(=O)[nH]c(=O)n(C)c3nc2n1CCCN(C)C	x	i
COCCNC(=O)c1ccc(-c2ccc(N3CCCCC3)nc2)cc1	13.2	12.6µM*
COCCn1c(C)nnc1-c1cc(-c2cccc(OC)c2)ccn1	-1.9	35.5µM*
COc1ccc(Nc2ccnc(N3CCC(C(=O)N4CCC(c5ccccc5)CC4)CC3)n2)cc1	-1.0	x
Cc1cc(C)c(CNC(=O)c2nc(Nc3ccccc3)cc3[nH]ccc23)c(=O)[nH]1	-18.3	15.8µM*
CC1CCC(Nc2ncncc2-c2nc(-c3ccccc3)no2)CC1 (stereo unspecified)	-21.2	i
O=C1N(c2ccccc2)c2ccccc2C12CCN(CC1CC1)C2 (stereo unspecified)	-12.2	i
COc1ccc(-n2c(=O)c3c4c(sc3n3cnnc23)CCC4)cc1	x	i
O=C1NC2(CCCN([S+](=O)([O-])c3ccsc3)C2)COc2ccccc21 (stereo unspecified)	17.0	31.6µM*
CC1CCN(c2ccc(NC(=O)c3cccc(Cl)c3)cc2C(=O)O)CC1	-17.0	u
Cc1cccc(-c2cccc(CN3CCC(N[S+](=O)([O-])c4ccccc4)CC3)c2)c1	-7.3	x
O=C(NCC1CCN(c2cc(-c3ccccc3)[nH]n2)CC1)c1ccc[nH]1	15.7	u
COc1ccc(-c2noc([C@@H]3C[C@@H](O)CN3Cc3cc4ccccc4o3)n2)cc1	3.1	31.6µM*
CCOc1ccc2c(n1)CCN(C(=O)Cc1ccccc1)C2	-10.3	i
COc1ccc(Cl)cc1C(=O)NCc1nnc2ccc(-c3ccc(C)c(C)c3)nn12	-1.4	31.6µM*
c1ccc(COc2cccc(CNCCc3c[nH]c4ccccc34)c2)cc1	x	i
CC(=O)Nc1ccc(C2(C(=O)N3CCN(c4ccccc4)CC3)CCCCC2)cc1	8.2	i
COc1ccc(-c2nnc([C@H]3CCN(Cc4ncc[nH]4)C3)o2)cc1	14.3	35.5µM*
COCCNc1ncccc1-c1noc([C@@H]2CCCN2C2CCN(C(C)=O)CC2)n1	3.3	35.5µM*
O=C(Nc1ccc(-c2noc(/C=C/c3ccccc3)n2)cc1)c1ccc(Br)o1	x	i
O=C1NCCCCCCN(Cc2cccc(F)c2)[C@H]2C[C@H](C(=O)N3CCc4ccccc4C3)C[C@@H]12	-2.2	u
CCOC(=O)COc1ccc([N+](=O)[O-])cc1-c1ccnc2cc(-c3ccc(C)cc3)nn12	1.7	i
NC(CCc1ccccc1)c1ccccc1 (stereo unspecified)	x	i
SMILES	IP6K1 inhibitor	KDM5B inhibitor
CCN1c2cc(C(=O)Nc3cccc(C(=O)OC)c3)ccc2C(=O)N2CCCCCC21 (stereo unspecified)	-2.4	u
O=C(N[C@@H]1CCOC[C@H]1O)c1cnn2cc(CCO)cnc12	-8.1	28.2µM*
CN1CC(=O)N(C2CCCNC2)Cc2c1ncnc2N1CCc2ccccc2C1 (stereo unspecified)	-14.8	50.1µM*
CCC(=O)c1ccc(NC(C)=O)cc1O	x	i
FC(F)(F)c1cccc(Nc2cnc3ccc(N4CCOCC4)nn23)c1	-12.8	35.5µM*
CC(=O)Oc1cccc(O)c1	35.4	x
O=C(NCc1ccccc1)c1ccc(-c2ccc(N3CCSCC3)nc2)cc1	-3.0	u
CCN(Cc1ccncc1)C(=O)CCC1CCN(S(=O)(=O)c2ccccc2)CC1	20.4	i
COc1cccc(CNC(=O)Cn2c(N3CCc4ccccc4C3)nc(C)cc2=O)c1	10.9	35.5µM*
COc1ccccc1-c1cc(C(=O)NCc2cccc(C(F)(F)F)c2)nn2cnnc12	0.3	x
O=C(NCCN1CCCCC1)c1cccnc1N1CC2CC(C1)[C@H]1CCCC(=O)N1C2 (stereo partly specified)	-1.5	28.2µM*
Cc1noc2c(Nc3ccc(N4CCOCC4)cc3)cc(-c3cccs3)nc12	-16.1	u
O=C(NC1CCCC1)c1ccc2c(c1)n(Cc1cccc(F)c1)c(=O)c1ccnn12	-9.0	u
CC(C)C(NC(=O)c1ccc(Cl)cc1Cl)C(=O)NCc1cnn(-c2ccccc2)c1 (stereo unspecified)	x	i
CN(C)Cc1ccc(-c2cc3c(ccn3C)c(C(=O)NCc3cccnc3)n2)cc1	3.8	i
OCCc1cnccn1	x	i
O=C(N[C@H]1CCN2C(=O)c3cc(-c4ccsc4)ccc3NC(=O)[C@H]12)c1cccc(F)c1	6.4	u
C#CCOc1ccccc1CN1CCN(c2ncc(F)cn2)CC1	15.1	28.2µM*
Cn1c(=O)c2ccnn2c2ccc(C(=O)NCC3CCN(Cc4ccccc4F)CC3)cc21	6.0	31.6µM*
O=C(CCCc1c[nH]c2ccccc12)N1CCc2nc3cc(-c4ccccc4)[nH]n3c(=O)c2C1	0.0	u
Cc1ccc(C(=O)N[C@H]2CO[C@H]3[C@@H]2OC[C@@H]3Nc2nccc(-c3cccc(F)c3)n2)cc1	-6.6	i
NCCCN1C(=O)CC[C@H]2CN(C(=O)c3cnn4ccccc34)CC[C@H]21	9.2	22.4µM*
Cc1ccc(-n2c(SCc3nnnn3-c3ccccc3)nnc2N2CCCCC2)cc1	x	i
COc1cccc(CN2CCCCCCNC(=O)[C@@H]3C[C@@H](C(=O)N4CCc5ccccc5C4)C[C@@H]32)c1	6.4	u
C#CCNC(=O)N1CCN(c2ccc(F)cc2)CC1	x	i
SMILES	IP6K1 inhibitor	KDM5B inhibitor
COc1ccc(-c2cnc3[nH]cc(CC(=O)N(C)C)c3c2)cc1	-19.8	u
Cc1cc(C)cc(NC(=S)N[C@H]2CO[C@H]3[C@@H]2OC[C@@H]3n2nnnc2Oc2cccc(N(C)C)c2)c1	5.0	25.1µM*
Cc1cc(C)c2ccc3ccccc3c2n1	x	i
COc1ccc(CNC(=O)C(C)OC(=O)C23CC4CC(CC(C4)C2)C3)cc1 (stereo unspecified)	x	i
CC(C)c1ccc(CC(=O)N2CCCc3ncc(C(=O)Nc4ccccc4)cc32)cc1	9.4	u
Fc1cc(F)cc(CNc2ncncc2-c2nc(-c3ccccc3)no2)c1	2.2	u
Cc1ccc(Nc2ccnc(N3CCCC3C(=O)NCc3ccc(F)cc3)n2)cc1 (stereo unspecified)	-6.1	x
COc1cccc(CN2C(=O)CCCCC2C(=O)N2CCN(c3ccccn3)CC2)c1 (stereo unspecified)	-10.4	x
O=C1CCN(CC(O)COc2ccccc2)c2ccccc2CN1C1CCCC1 (stereo unspecified)	10.7	x
Cc1ccc(-c2cc(C(=O)N3CCC(Cc4nncn4CC4CC4)CC3)c3ccccc3n2)cc1C	11.2	22.4µM*
Cc1ccc2c(n1)N(C)[C@H](CO)CCN(Cc1ccc(C#N)cc1)C2	-7.4	u
CCN(CC)CCNC(=O)c1ccc2c(c1)N(S(C)(=O)=O)CC2	0.3	28.2µM*
CCOC(=O)NC(CNC(=O)C(C)OCc1ccccc1)CC(C)C (stereo unspecified)	x	i
Cc1cc(CNC(=O)c2cc(-c3ccc(CO)cc3)cc3c2OCCN3C)no1	-15.0	31.6µM*
CCC(=O)NCCCNC(=O)c1cc(-c2ccccc2)nc2ccccc12	x	i
